According to PubChem BioAssay (NCI):
The panel holds about 79,000 compounds, 15% with a hit somewhere; the sample as a whole holds those more often. Cut-off read from the data, not from the text of the source: active = growth inhibition above about 70%; inactive = the rest. Where a SMILES comes first, the peptide text is derived from it. The star is where a group is joined. Boc = CC(C)(C)OC(=O)*

What was measured:
[1] = NCI Yeast Anticancer Drug Screen. Data for the rad50 strain (AID 155);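 note: 0% = growth of vehicle-only cultures of the same strain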; details: S. cerevisiae rad50 strain growth inhibition; at 50.0 µM; active compounds read high
Outline: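 DNA repair mutant yeast, compound exposure, growth read-out; inhibition is taken relative to vehicle.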

[2] = NCI Yeast Anticancer Drug Screen. Data for the mec2-1 strain (AID 157); details: S. cerevisiae mec2-1 strain, at 50.0 µM, active compounds read high
Outline: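 Each compound was tested on mec2-1 yeast, a strain altered in DNA damage repair or cell cycle control. Growth inhibition is reported relative to vehicle.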

[3] = NCI Yeast Anticancer Drug Screen. Data for the sgs1 mgt1 strain (AID 161);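 note: 0% = growth of cultures given vehicle only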; details: S. cerevisiae sgs1 mgt1 strain, at 50.0 µM, active compounds read high
Outline: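 Test agents were incubated with a DNA-repair-mutant yeast strain. Growth was then read and compared against vehicle-treated controls.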

[4] = NCI Yeast Anticancer Drug Screen. Data for the cln2 rad14 strain (AID 165);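 note: 0% = growth equal to vehicle treated cultures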; details: S. cerevisiae cln2 rad14 strain, at 50.0 µM, active compounds read high
Outline: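 Test compounds were added to cln2 rad14 yeast cultures; inhibition of growth was then determined by comparison with vehicle treatment.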

[5] = NCI Yeast Anticancer Drug Screen. Data for the bub3 strain (AID 167); details: S. cerevisiae bub3 mutant strain, at 50.0 µM, active compounds read high
Outline: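 In this screen, a yeast mutant lacking normal mitotic checkpoint function is challenged with compound. Relative growth versus vehicle gives the inhibition value.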

[6] = NCI Yeast Anticancer Drug Screen. Data for the mlh1 rad18 strain (AID 175); details: S. cerevisiae mlh1 rad18 strain growth inhibition; at 50.0 µM; active compounds read high
Outline: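 Inhibition values reflect reduced growth of mutant yeast versus vehicle-treated controls following compound exposure; the mutations affect DNA damage repair.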

Measured: growth inhibition

CC(C)c1ccc(O)c(C(C)(C)C)c1
inactive: [1] -25.5% | [2] -29.8% | [3] -14.3% | [4] -13.9% | [5] -32.5% | [6] -14.6%

Cc1cc(NC(=O)CCc2ccc(N3C(N)=NC(N)=NC3(C)C)cc2)ccc1S(=O)(=O)O
inactive: [1] 38.1% | [2] -5.55% | [3] 8.05% | [4] -14.4% | [5] 2.05% | [6] -5.55%

COC(=O)c1ccccc1C1CN=NC12Cc1cccc(C)c1C2=O (configuration not stated)
inactive: [1] 26.6% | [2] 20.2% | [3] 64.8% | [4] 43.1% | [5] 28.9% | [6] 52.6%

O=C(O)C1(CC(CCCN2CCCCC2)c2ccccc2)CCCC1 (configuration not stated)
inactive: [1] -40% | [2] -9.65% | [3] -4.1% | [4] 6.4% | [5] -15.4% | [6] -36.3%

CO[C@@H]1O[C@H](C(=O)c2ccccc2)[C@H]2OC(C)(C)O[C@@H]12
inactive: [1] -5% | [2] -10.7% | [3] 28.3% | [4] 8.7% | [5] 19.1% | [6] 16.3%

COc1ccc2ccccc2c1C1OC(=O)c2ccccc21 (configuration not stated)
inactive: [1] 37.8% | [2] 24.6% | [3] 51.7% | [4] 33.4% | [5] 25.2% | [6] 52.5%

CCC(C(=O)O)c1cccc2c(C)ccc(C)c12 (configuration not stated)
inactive: [1] 8.25% | [2] 3.55% | [3] 21.4% | [4] 23.2% | [5] 7.7% | [6] 8.15%

CSc1nc2c(c(=O)n(C)c(=O)n2C)n1C
inactive: [1] 30.4% | [2] -3.25% | [3] -10.7% | [4] 8.15% | [5] 9.15% | [6] 24.9%

CCOC(=O)C(C)(C)c1ccc(OC)cc1
inactive: [1] -14.2% | [2] -3.6% | [3] -8.6% | [4] -18.9% | [5] 2.6% | [6] -16.2%

Nc1ncnc2c1ncn2C1OC(CO)C(NC(=O)C(N)CCC(=O)O)C1O (configuration not stated)
inactive: [1] 1.75% | [2] -4.2% | [3] 21.6% | [4] -9.4% | [5] -0.9% | [6] -5.3%

Nc1nc(C2CCCCC2)cc(=O)[nH]1
inactive: [1] 1.2% | [2] 9% | [3] -4.3% | [4] -25.1% | [5] 5.5% | [6] -0.65%

C=CC(=O)OCCC#N
inactive: [1] 9% | [2] 18.8% | [3] 1.3% | [4] 2.8% | [5] 15.1% | [6] 5.45%

COC(=O)c1ncn(C(C(=O)OC)C(=O)OC)c1O
inactive: [1] -5.6% | [2] -6.75% | [3] -4.75% | [4] -14.4% | [5] -5.1% | [6] -10.8%

CC(C)C(=O)Nc1cccc([N+](=O)[O-])c1
inactive: [1] -2.1% | [2] -8.75% | [3] 6.75% | [4] -24.6% | [5] -6.85% | [6] -7.6%

C=CCOC(=O)c1cccc(C)c1
inactive: [1] 9.7% | [2] 0.3% | [3] -1% | [4] -41.4% | [5] 9.9% | [6] 7.7%

COC12NC(=O)NC(=O)C1(c1ccccc1)CC(C)O2 (configuration not stated)
inactive: [1] -2.7% | [2] -2.15% | [3] 6.8% | [4] -7.7% | [5] -24.1% | [6] -6.6%

N#CCCC1(CCC#N)CCCCCCC(CCC#N)(CCC#N)C(O)C1O (configuration not stated)
inactive: [1] 10.8% | [2] -12% | [3] -6.45% | [4] 3.15% | [5] -15.2% | [6] -46.2%

CCCCCCCCCCCCN(CC(O)C(O)C(OC1OC(CO)C(O)C(O)C1O)C(O)CO)C(=O)CCCCCCCCCCC (configuration not stated)
inactive: [1] -2.7% | [2] -19.2% | [3] 17.7% | [4] 0.4% | [5] 4.3% | [6] -50.5%

Br[C@H]1CC2CCC1C2 (some centres not stated)
inactive: [1] 23.1% | [2] -23.9% | [3] 2.9% | [4] 6.9% | [5] -6.1% | [6] 5.65%

Brc1cnc2nc(Cc3ccccc3)[nH]c2c1
inactive: [1] 5.05% | [2] 7.7% | [3] 17.3% | [4] -52.3% | [5] 27% | [6] 2.9%

O=C(NN1C(=O)CSC1c1ccccc1F)c1ccncc1 (configuration not stated)
inactive: [1] 11.2% | [2] 6.25% | [3] 21.6% | [4] 7.7% | [5] 11.9% | [6] 19.5%

Fc1ccc2c(c1)CC(CBr)O2 (configuration not stated)
inactive: [1] -14.2% | [2] -8.5% | [3] -4.5% | [4] -23.9% | [5] -1.95% | [6] 2.8%

c1ccc(CC2(Cc3ccccc3)SCCS2)cc1
inactive: [1] -11.7% | [2] 8.45% | [3] 6.55% | [4] 1.15% | [5] -0.6% | [6] -6.05%

Cc1nc([N+](=O)[O-])cn1CC(=N)N
inactive: [1] -23% | [2] -28.8% | [3] -16.1% | [4] -5.15% | [5] -25.6% | [6] -38.7%

O=C(CCc1nnc2s/c(=C\c3ccccc3Cl)c(=O)n12)Nc1cc(Cl)ccc1Cl
inactive: [1] 2.9% | [2] -14.7% | [3] -36.8% | [4] -21.8% | [5] -4.8% | [6] -15.1%

CC(=O)Nc1ccc([N+](=O)[O-])cc1
inactive: [1] 30.9% | [2] -0.75% | [3] -5.3% | [4] 5.55% | [5] 14.7% | [6] 1%

CCN(CC)C(=O)/C(C)=C(\C)c1ccccc1
inactive: [1] -12.7% | [2] 11.8% | [3] -11.6% | [4] 8.3% | [5] 2.9% | [6] -1.45%

CN(CN(C)/N=C/c1ccc(Cl)cc1)/N=C/c1ccc(Cl)cc1
inactive: [1] 1.05% | [2] 11.6% | [3] 7.95% | [4] 12.8% | [5] -4.8% | [6] 10.1%

CC(=O)CC(C)=Nc1ccc([N+](=O)[O-])cc1
inactive: [1] 1.75% | [2] -3.9% | [3] -6.7% | [4] -34.5% | [5] -16.6% | [6] 2.3%

COc1ccc2nc(N(C)C)cc(N(C)C)c2c1
inactive: [1] -10.6% | [2] 5.6% | [3] -2.4% | [4] -34.8% | [5] 4.6% | [6] -5%

C#CC(C)(C)OC(=O)Nc1ccc(Cl)cc1
inactive: [1] 27.4% | [2] 16.2% | [3] -0.35% | [4] -44.2% | [5] 7.9% | [6] 13.1%

O=C(Cl)c1cc(I)c(I)c(I)c1
inactive: [1] 41% | [2] 47.3% | [3] 54.3% | [4] 37.2% | [5] 53.2% | [6] 40%

OC1(c2cccc(Cl)c2)C2=NCCCN2c2ccccc21 (configuration not stated)
inactive: [1] 5.05% | [2] 8.45% | [3] 6.7% | [4] 21.6% | [5] -28.4% | [6] 5.75%

N=C(N)S/C=C/C(=O)O
inactive: [1] -18.8% | [2] -17.4% | [3] -20.5% | [4] -4.65% | [5] -13.8% | [6] -19.6%

C/C(=N\[N+](C)(C)C)c1ccc(C)c(C)c1
inactive: [1] 9.45% | [2] -38% | [3] -23.2% | [4] 17.9% | [5] -56.2% | [6] -5%

CC(=O)C1CCC(CCCC(C)C)CC1 (configuration not stated)
inactive: [1] 13.9% | [2] -2.4% | [3] -2.75% | [4] -10.4% | [5] 2.4% | [6] 6.2%

CC(c1ccccc1)C1OCC(CCCCO)O1 (configuration not stated)
inactive: [1] -7.9% | [2] -20.2% | [3] -10.7% | [4] 0.55% | [5] -15.1% | [6] -20.1%

O=c1[nH]c(-c2ccccc2)nc2cc([N+](=O)[O-])c(/C(Cl)=C/c3ccccc3)cc12
inactive: [1] 28.8% | [2] 14.4% | [3] 13.8% | [4] 12.1% | [5] -1% | [6] 33.8%

CCOC(=O)C1=C(C(=O)c2ccc(C)cc2)C(c2c(Cl)cccc2Cl)C(C(=O)c2ccc(C)cc2)=C(C(=O)OCC)N1
inactive: [1] 18.4% | [2] 21.1% | [3] 37.8% | [4] 44.5% | [5] 54.9% | [6] 38%

COc1ccccc1NC(=S)NCCO
inactive: [1] 7.25% | [2] 8.7% | [3] 17.6% | [4] 0.8% | [5] 21.1% | [6] 13.6%

CCOC(=O)C(CC(C)C)NC(=O)C(Cc1ccccc1)NC(=O)CNC(=O)OC(C)(C)C (stereo not drawn) (Boc-Gly-Phe-Leu-OEt; configuration not given here)
inactive: [1] 7.65% | [2] 7.35% | [3] 9.45% | [4] -11.7% | [5] 7.2% | [6] 18.2%

COC(=O)c1cc(C(=O)OC)c(CC(=O)C(=O)Nc2c(C(C)C)cccc2C(C)C)nc1CC(=O)C(=O)Nc1c(C(C)C)cccc1C(C)C
inactive: [1] -18.8% | [2] -22.9% | [3] -11.7% | [4] 1.75% | [5] -13.1% | [6] -6.85%
